# According to the supplement of paper PMC6555819:
# How the values were obtained:
# Assay in all cases: PBM binding z-score (relative to random genomic background probes); higher = stronger binding; sequences stand for … in GC…GCGATTGACAGCGTAGAATGAAGG
# [1] = system: FXR:RXRa (NR concentration 270 nM, RXRa partner concentration 90 nM)
# Procedure, shortened: (§1)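 Random background probes are the reference for binding z-scores. These scores derive from regression-normalized fluorescence on custom Agilent 4×180K protein-binding microarrays incubated 1 h with ligand-free nuclear receptor dimers. Binding was detected with antibodies against each partner (one per run).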
# [2] = system: LXRa:RXRa (NR concentration 270 nM, RXRa partner concentration 90 nM)
# Procedure, shortened: as §1
# [3] = system: LXRa homodimer (NR concentration 270 nM)
# Procedure, shortened: as §1
# [4] = system: LXRb:RXRa (NR concentration 270 nM, RXRa partner concentration 90 nM)
# Procedure, shortened: as §1
# [5] = system: LXRb homodimer (NR concentration 270 nM)
# Procedure, shortened: as §1
# [6] = system: PPARa:RXRa (NR concentration 270 nM, RXRa partner concentration 90 nM)
# Procedure, shortened: as §1
# [7] = system: PPARg:RXRa (NR concentration 180 nM, RXRa partner concentration 90 nM)
# Procedure, shortened: as §1
# [8] = system: PPARg:RXRa 270nM:90nM, anti-RXR (NR concentration 270 nM, RXRa partner concentration 90 nM)
# Procedure, shortened: as §1
# [9] = system: PPARg:RXRa 30nM:10nM, anti-RXR (NR concentration 30 nM, RXRa partner concentration 10 nM)
# Procedure, shortened: as §1
# [10] = system: PPARg:RXRa 90nM:30nM, anti-RXR (NR concentration 90 nM, RXRa partner concentration 30 nM)
# Procedure, shortened: as §1
# [11] = system: PPARg:RXRa DBDmut IVT, anti-RXR (DBD mutation: RXRa K156A/R161A, NR concentration 270 nM, RXRa partner concentration 90 nM)
# Procedure, shortened: as §1
# [12] = system: PPARg:RXRa IVT, anti-PPARg (NR concentration 270 nM, RXRa partner concentration 90 nM)
# Procedure, shortened: as §1
# [13] = system: PPARg DBDmut:RXRa IVT, anti-PPARg (DBD mutation: PPARg1 K132A/R137A, NR concentration 270 nM, RXRa partner concentration 90 nM)
# Procedure, shortened: as §1
# [14] = system: PPARg DBDmut IVT, anti-PPARg (DBD mutation: PPARg1 K132A/R137A, NR concentration 270 nM)
# Procedure, shortened: as §1
# [15] = system: PPARg homodimer (NR concentration 180 nM)
# Procedure, shortened: as §1
# [16] = system: PXR:RXRa (NR concentration 270 nM, RXRa partner concentration 90 nM)
# Procedure, shortened: as §1
# [17] = system: PXR homodimer (NR concentration 270 nM)
# Procedure, shortened: as §1
# [18] = system: RARa:RXR (NR concentration 270 nM, RXRa partner concentration 90 nM)
# Procedure, shortened: as §1
# [19] = system: RARa homodimer (NR concentration 270 nM)
# Procedure, shortened: as §1
# [20] = system: RARb:RXRa (NR concentration 270 nM, RXRa partner concentration 90 nM)
# Procedure, shortened: as §1
Sequence,PBM binding z-score [1],PBM binding z-score [2],PBM binding z-score [3],PBM binding z-score [4],PBM binding z-score [5],PBM binding z-score [6],PBM binding z-score [7],PBM binding z-score [8],PBM binding z-score [9],PBM binding z-score [10],PBM binding z-score [11],PBM binding z-score [12],PBM binding z-score [13],PBM binding z-score [14],PBM binding z-score [15],PBM binding z-score [16],PBM binding z-score [17],PBM binding z-score [18],PBM binding z-score [19],PBM binding z-score [20]
ACTATTAGTTGACTTAGGGCTACCGATACGACGC,0.0661,-0.121,-0.0225,-0.352,0.601,-0.131,0.862,-0.0974,0.182,-0.112,-0.203,0.114,1.14,0.816,0.416,-0.151,-0.109,0.146,0.74,0.27
CTACCACGGTGAACAAGGTCGTTGATTACTATTC,0.517,0.708,0.301,1.4,-0.058,1.28,0.357,0.508,-0.252,0.141,0.771,0.788,-0.025,-0.267,0.744,1.44,1.01,1.15,0.251,0.76
TATAGAGGGTCAAAGGCCAGAGTACGAATGTCGA,6.65,4.84,0.902,3.76,1.49,5.82,8.05,6.87,5.22,7.09,2.58,4.43,0.901,0.741,2.2,3.62,0.282,5.1,1.12,4.11
CGATCTAGGTCATTGACAGGACAGTGAATAGTAA,4.68,2.86,0.511,2.07,0.134,4.52,6.86,6.06,3.13,5.68,7.84,7.9,1.48,1.96,1.92,1.64,0.255,2.35,0.361,3.61
CAGCCTAGGTCAGGGCCAGTATAGGAGGAACGTT,1.63,0.984,0.0185,0.506,-0.929,2.13,0.978,1.03,0.126,0.524,0.848,1.84,-0.882,-1.52,1.03,0.272,-0.731,1.2,-0.0375,3.6
TAGCCTAGTTCAGATCGGGCCAGTATACGCTATA,-0.29,-0.351,-0.598,-0.308,-0.592,-0.113,-0.019,-0.325,-0.538,-0.475,0.415,0.54,-0.537,-0.978,-0.824,0.226,-0.407,0.532,-1.17,0.472
TAGACTAGGTCATGGGCCAGTATACCACGCGAAC,3.63,2.6,0.103,1.81,0.438,4.41,7.24,6.34,4.78,6.07,5.98,6.8,1.6,0.962,1.38,1.04,0.462,2.1,0.407,3.49
CAAACTTGGTCACAGAGGTCAAAGTCCGTGCGTA,5.4,5.01,5.81,5.15,1.63,5.31,4.74,5.07,2.04,4.21,2.87,4.58,0.599,0.268,3.66,6.07,3.89,6.64,1.42,4.34
TCTCGGAGGACACGAAGGTCAGAGCGTTCCAGAG,1.4,1.13,0.0459,0.874,-1.15,2.05,0.373,1.63,2.34,2.05,1.02,1.49,-0.71,-1.07,1,1.87,0.555,1.84,-0.476,3.4
ATCTCTAGGTAAGCAAGTTCAGTGAATGCCGAAC,0.021,0.323,0.32,-0.00291,0.392,0.496,0.0727,0.538,0.367,0.23,1.64,1.7,0.134,-0.0297,0.55,1.37,1.12,0.257,0.268,0.858
ACTAGTTGGTCAGCTGAGGTCACACATAATTCGG,3.42,3.14,2.03,3.37,1.17,3.6,1.8,2.34,0.875,1.62,1.85,2.53,0.818,1.05,2.38,5.42,1.87,4.34,1.21,3.51
CTCGAAAGGTCGTGCTCATGTGAGTATACCAAAC,5.17,3.72,0.36,3.54,0.234,5.08,2.86,3.9,0.836,2.6,1.04,1.63,0.526,0.798,1.16,3.17,0.0761,4.03,0.231,4.13
GCTAGTTGGTCAGTAAAAGATCACACACCGGTCG,-0.109,-0.07,0.00819,-0.18,-0.212,-0.194,0.637,-0.0816,-0.233,-0.12,0.304,0.185,-0.527,0.421,0.2,-0.208,-0.161,0.0692,0.555,0.45
TTATATAGGTAAATGCTAGGTGAAAGTCCGATCT,0.733,0.69,0.375,0.64,0.108,2.18,2.61,2.59,1.97,2.34,6.27,5.32,1.86,2.12,1.28,0.481,0.535,0.686,1.58,0.351
TCTTGTAGATCAACAGGAGGTTAAGAAAGATCGA,0.227,1.19,0.133,0.709,-0.3,1.22,-0.0134,1.2,2.19,1.56,1.3,0.568,0.392,0.445,0.0227,0.753,-0.259,0.995,-0.178,0.617
CTTCCAAGGTGAACAAGGTCGTTGATTACTATTC,1.17,1.18,0.234,1.67,-0.522,2.49,0.855,1.31,0.0258,0.487,2.37,2.58,0.501,-0.605,0.985,2.6,1.19,1.97,-0.158,2.18
AGTCAAAGTTCAGGACTAGGTAACGTAAAGCACG,3.95,3.56,1.18,1.7,0.0894,3.41,4.81,5.05,2.27,4.21,0.593,3.09,0.657,0.484,1.73,2.41,1.04,2.4,1.11,4.13
TAGCCTCGGTCATGCGGGCCAGTATAGTGTCGGC,0.522,0.28,-0.0554,-0.734,-0.472,-0.0733,-0.325,-0.494,-0.587,-0.372,-0.364,0.336,-0.318,-0.413,-0.406,-0.524,-0.81,-0.296,-0.888,2.36
CCGACTGGGGCAAGGGTTACCATACTCAGTACGA,0.0555,0.199,-0.283,0.579,-0.86,3.84,8.6,7.56,6.82,7.87,3.17,4.93,-0.628,-1.19,0.0321,0.443,-0.412,1.53,-0.348,1.57
CGAGCTAGGTCAGAACAGGACAGTGAAGGATGAT,1.62,0.749,-0.308,-0.00924,-0.647,1.11,1.11,0.596,-0.277,0.0129,1.93,1.04,-1.14,-1.15,0.363,0.798,-0.245,0.682,-0.341,2.89
GCTGCTATGTCAACTGATGGTCAGCTAAAGCTCG,-0.296,-0.497,-0.849,-0.37,-0.729,-0.283,-0.143,-0.387,-0.655,-0.456,0.616,-0.0594,-1.42,-1.27,-1.18,-0.32,-0.913,-0.149,-1.19,0.753
AGAACGAGGGCACGCTCAGTTGATAGCAGAGTAG,0.582,0.413,-0.836,0.0167,-0.804,2.06,2.08,1.64,0.279,0.796,3.98,4.09,0.654,0.271,0.0615,0.642,0.028,0.591,-0.377,2.64
CGTCCAAGGTCAAAGGTCAGTGCAGAGATGACGG,8.41,7.01,3.67,6.47,1.91,7.1,10.5,9.08,8.16,9.41,3.55,5.49,1.33,1.29,4.31,7.08,2.79,9.23,3.59,5.77
CCTGCTAGGTCAATGGTCACCTAAAGCAGCTCGC,3.09,2.46,0.104,1.86,-0.189,3.68,5.66,5.88,3.3,5.26,3.93,4.42,0.106,-0.848,1.21,1.24,-0.353,2.13,-0.122,3.96
AGAATGAGGTTACCAAAGATCAAGGAAACGCTTG,2.13,7.01,0.25,4.24,-0.325,3.7,2.89,3.09,1.08,2.26,3.78,3.43,0.922,0.563,0.97,2.06,-0.325,2.48,-0.42,2.25
TCGAGTAGGTTACCAATGGGGCATTCATCTTTCT,-0.000727,1.01,-0.201,1.21,-0.516,1.23,0.329,1.33,1.28,1.18,3.66,2.75,-0.207,-0.196,0.277,0.256,-0.536,0.587,-0.332,0.994
AGTCAAAGTGCAGGACGAGGTAACGTAAAGCACG,-0.105,-0.155,-0.419,-0.641,-0.89,0.169,1.06,1.03,0.301,0.389,-0.506,0.274,-0.356,-0.388,-0.0962,-0.156,-0.256,0.784,-0.657,1.15
TAGCCTAGGTCATTCAGGGGCGAGTATAGAAAGC,5.04,5.21,0.875,3.77,1.13,3.69,2.21,2.4,0.501,1.61,1.58,3.05,0.363,0.38,1.3,4.17,-0.00215,3.55,0.172,3.89
